Some test systems named below: HCT-15 colon; HT29 colon; SNB-75 CNS; SNB-19 CNS; U251 CNS; PC-3 prostate; SK-MEL-5 melanoma; UACC-62 melanoma; LOX IMVI melanoma; SK-MEL-28 melanoma; SK-MEL-2 melanoma; EKVX NSCLC; SN12C renal; UO-31 renal; TK-10 renal; ACHN renal; CAKI-1 renal; A498 renal; CCRF-CEM leukemia; MOLT-4 leukemia.
What all share (assay): NCI-60 one-dose screen, 48 h (100 = growth as untreated, 0 = no growth, -100 = all killed)
Settings in all cases: 10 µM unless noted

The record followed here is PubChem BioAssay (NCI).

About 83,000 compounds went through this panel and 20% of them were active in at least one assay; those are over-represented in the sample as a whole.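 How to read the values: 0–100, growth inhibition (40 = 60% inhibited); 0, no net growth; -100 to 0, cell death (-40 = 40% of starting cells died; -100 = all dead).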 Unmarked numbers belong to inactive results. Activity calls are given as the source filed them. Rule for the calls: active = growth percent below 10; inactive = the rest.

Regarding `COC1C(O)CC(OC2CC(OC3CC(O[C@@H]4C(=O)c5c(cc6cc(OC7CC(OC8CC(O)C(O)C(C)O8)C(O)C(C)O7)c(C)c(O)c6c5O)CC4[C@H](OC)C(=O)C(C)=O)OC(C)C3O)OC(C)C2O)OC1C` (stereo not given in full), the growth in the assay on HCT-15 colon is -2.22% (active); in the assay on HT29 colon it was -19.8% (active); in the assay with SNB-75 CNS, -80.9% (active); with SNB-19 CNS it was 11.2%; in the assay on U251 CNS, 1.19% (active); in the assay with PC-3 prostate it was -1.97% (active). The growth was -40.4% (active) with SK-MEL-5 melanoma; -30.3% (active) with UACC-62 melanoma; -2.05% (active) in the assay on LOX IMVI melanoma; -20.6% (active) in the assay with SK-MEL-28 melanoma; -41.9% (active) in the assay with SK-MEL-2 melanoma; 3.71% (active) in the assay on EKVX NSCLC. In addition, the growth in the assay with SN12C renal is 7.44% (active); in the assay with UO-31 renal it was -27.7% (active); in the assay on TK-10 renal, -8.69% (active); in the assay on ACHN renal it was 5.29% (active); with CAKI-1 renal it was 16.9%; with A498 renal it was -44.1% (active). Besides, the growth was 4.37% (active) with CCRF-CEM leukemia and -6.83% (active) in the assay on MOLT-4 leukemia.
Turning to `Nc1nc(C(=O)N/N=C/c2ccc(F)cc2)nn1-c1ccc(S(N)(=O)=O)cc1`, the growth was 108% in the assay with HCT-15 colon; 98.5% in the assay with HT29 colon; 83.1% with SNB-75 CNS; 95.2% in the assay with SNB-19 CNS; 98.4% with U251 CNS; 107% in the assay with PC-3 prostate. Also, the growth with SK-MEL-5 melanoma was 107%; in the assay with UACC-62 melanoma it was 94.4%; with LOX IMVI melanoma it was 94.1%; in the assay on SK-MEL-28 melanoma, 107%; with SK-MEL-2 melanoma it was 104%; in the assay on EKVX NSCLC it was 101%. The growth was 93.8% with SN12C renal; 81.4% in the assay on UO-31 renal; 99.4% with TK-10 renal; 99.2% with ACHN renal; 90.4% in the assay with CAKI-1 renal; 100% in the assay with A498 renal. Moreover, the growth in the assay with CCRF-CEM leukemia was 112%; in the assay with MOLT-4 leukemia it was 111%.
With `Nc1[nH]nc2nc(-c3ccccc3)n3c4ccccc4nc3c12`, the growth is 101% with HCT-15 colon; 104% in the assay on HT29 colon; 87.7% with SNB-75 CNS; 106% in the assay on SNB-19 CNS; 102% in the assay with U251 CNS; 95.2% in the assay with PC-3 prostate. The growth in the assay with SK-MEL-5 melanoma is 92.8%; with UACC-62 melanoma it was 88.7%; with LOX IMVI melanoma, 99.7%; with SK-MEL-28 melanoma, 117%; with SK-MEL-2 melanoma, 98.8%; with EKVX NSCLC, 78%. The growth in the assay on SN12C renal was 104%; in the assay on UO-31 renal, 83.2%; in the assay with TK-10 renal, 110%; in the assay with ACHN renal, 89%; with CAKI-1 renal, 83.1%; in the assay on A498 renal, 89.2%. Moreover, the growth in the assay on CCRF-CEM leukemia was 102%; with MOLT-4 leukemia it was 97.9%.
In the case of `C/C(Cc1ccc(Cl)cc1)=C(\c1ccc(OCCN2CCCCCC2)cc1)c1ccc(OC(=O)c2ccccc2)cc1`, the growth is 14.1% in the assay with HCT-15 colon; 6.24% (active) in the assay on HT29 colon; 77.3% in the assay with SNB-75 CNS; 50.3% in the assay with SNB-19 CNS; 37.8% in the assay on U251 CNS; 19.4% with PC-3 prostate. For the same molecule, the growth in the assay on SK-MEL-5 melanoma was 35.3%; in the assay on UACC-62 melanoma, -3.38% (active); with LOX IMVI melanoma, -21.8% (active); with SK-MEL-28 melanoma, -1.89% (active); with SK-MEL-2 melanoma it was 77.4%; in the assay on EKVX NSCLC, 78.8%. Moreover, the growth was 11.2% in the assay on SN12C renal; 24% in the assay on UO-31 renal; 67% with TK-10 renal; 68.9% in the assay on ACHN renal; 52.6% with CAKI-1 renal; 76.1% with A498 renal. The growth in the assay on CCRF-CEM leukemia was -4.75% (active); in the assay with MOLT-4 leukemia, 9.42% (active).
On to `O=C(Cn1nc(-c2cccc3ccccc23)ccc1=O)NCc1cccc(Cl)c1`, for which the growth with HCT-15 colon was 28.9% [50 µM]; with HT29 colon it was 43% [50 µM]; in the assay on SNB-75 CNS, 74.3% [50 µM]; in the assay with SNB-19 CNS it was 45.3% [50 µM]; in the assay on U251 CNS, 35% [50 µM]; in the assay on PC-3 prostate, 19.6% [50 µM]. Also, the growth in the assay on SK-MEL-5 melanoma is 5.82% [50 µM] (active); with UACC-62 melanoma, 35.2% [50 µM]; in the assay on LOX IMVI melanoma, 28.6% [50 µM]; with SK-MEL-28 melanoma, 56% [50 µM]; in the assay with SK-MEL-2 melanoma it was 59.2% [50 µM]; with EKVX NSCLC, 21% [50 µM]. For the same molecule, the growth with SN12C renal is 46.4% [50 µM]; with UO-31 renal, 15.3% [50 µM]; in the assay with TK-10 renal, 40.7% [50 µM]; with ACHN renal, 28.9% [50 µM]; in the assay with CAKI-1 renal, 40.2% [50 µM]; in the assay on A498 renal it was 26.8% [50 µM]. In addition, the growth with CCRF-CEM leukemia was 43.9% [50 µM]; in the assay with MOLT-4 leukemia it was 20.5% [50 µM].
`Fc1cccc(-c2nc(-c3c[nH]c4ncccc34)cs2)c1`: the growth was 82.9% [100 µM] in the assay on HCT-15 colon; 76% [100 µM] in the assay on HT29 colon; -14.1% [100 µM] (active) in the assay on SNB-75 CNS; 70.8% [100 µM] in the assay with SNB-19 CNS; 33.7% [100 µM] in the assay on U251 CNS; 59.6% [100 µM] in the assay with PC-3 prostate. The growth is 50.6% [100 µM] in the assay on SK-MEL-5 melanoma; 73.1% [100 µM] in the assay on UACC-62 melanoma; 74.3% [100 µM] in the assay on LOX IMVI melanoma; 89.2% [100 µM] in the assay with SK-MEL-28 melanoma; 117% [100 µM] with SK-MEL-2 melanoma; 28.6% [100 µM] in the assay on EKVX NSCLC. The growth was 62.7% [100 µM] in the assay on SN12C renal; 61.1% [100 µM] in the assay on UO-31 renal; 18% [100 µM] with TK-10 renal; 22% [100 µM] with ACHN renal; -11.1% [100 µM] (active) with CAKI-1 renal; 76.6% [100 µM] with A498 renal. For the same molecule, the growth is 72% [100 µM] in the assay on CCRF-CEM leukemia and 71.8% [100 µM] with MOLT-4 leukemia.
Turning to `CCOC(=O)CNC1=C(Cl)C(=O)N(Cc2ccc(Cl)cc2)C1=O`, the growth is 110% in the assay with HCT-15 colon; 105% in the assay with HT29 colon; 97.9% in the assay with SNB-75 CNS; 98.6% in the assay with SNB-19 CNS; 100% in the assay with U251 CNS; 97.7% in the assay on PC-3 prostate. For the same molecule, the growth is 102% with SK-MEL-5 melanoma; 104% with UACC-62 melanoma; 95.9% with LOX IMVI melanoma; 106% in the assay on SK-MEL-28 melanoma; 101% with SK-MEL-2 melanoma; 100% with EKVX NSCLC. Moreover, the growth in the assay on SN12C renal was 99.1%; in the assay on UO-31 renal it was 66.6%; with TK-10 renal it was 102%; with ACHN renal, 101%; with CAKI-1 renal it was 95.4%; in the assay with A498 renal, 90.3%. For the same molecule, the growth with CCRF-CEM leukemia was 102%; with MOLT-4 leukemia, 98.2%.
